NIH3T3 tox – Cytotoxic Profiling in NIH 3T3 Cell Line of Diverse Libraries Using Quantitative High-Throughput Screening; Potency, µM (titrated, usually from 96.7 µM), without a hit: at the top dose activity change, negative = cytotoxicity, most hits filed as inhibitors; actives 4.3% (n = 94,000); NIH 3T3 viability, CellTiter-Glo ATP luminescence, 48-72 h; further: nearly all actives have a fitted effect of over 55% in size
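ATP-dependent luminescence (CellTiter-Glo) served as the viability signal for NIH 3T3 cells treated with compound for 48 or 72 hr at 37 °C.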
NPR1 antag – Natriuretic polypeptide receptor (hNpr1) antagonism - Primary qHTS. HEK293 hNpr1 GloSensor cGMP, ANP-stimulated luminescence. actives 1.6% (n = 76,000). Potency, µM (titrated, usually from 46.3 µM), for inactives: top-dose activity change, negative = inhibition, hits mostly inhibitors; calls by dose curve; further: nearly all actives have a fitted effect of over 60% in size
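Compound pre-incubated 30 min at room temperature on GloSensor-loaded HEK293 cells stably carrying hNpr1 and the pGS-40F cGMP biosensor. Stimulation uses hNppA at 0.1 nM final; luminescence is taken at baseline and 20 min post-agonist.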
Luciferase inh – Firefly luciferase inhibition profiling of diverse chemical library using quantitative high-throughput screening | Luciferin 4-monooxygenase (Photinus pyralis), P08659 | purified P. pyralis luciferase, luminescence, biochemical | Potency, µM (titrated, usually from 115 µM), hits mostly inhibitors | actives 2.5% (n = 76,000); further: nearly all actives have a fitted effect of over 65% in size
Target sequence (P08659 whole entry, looked up): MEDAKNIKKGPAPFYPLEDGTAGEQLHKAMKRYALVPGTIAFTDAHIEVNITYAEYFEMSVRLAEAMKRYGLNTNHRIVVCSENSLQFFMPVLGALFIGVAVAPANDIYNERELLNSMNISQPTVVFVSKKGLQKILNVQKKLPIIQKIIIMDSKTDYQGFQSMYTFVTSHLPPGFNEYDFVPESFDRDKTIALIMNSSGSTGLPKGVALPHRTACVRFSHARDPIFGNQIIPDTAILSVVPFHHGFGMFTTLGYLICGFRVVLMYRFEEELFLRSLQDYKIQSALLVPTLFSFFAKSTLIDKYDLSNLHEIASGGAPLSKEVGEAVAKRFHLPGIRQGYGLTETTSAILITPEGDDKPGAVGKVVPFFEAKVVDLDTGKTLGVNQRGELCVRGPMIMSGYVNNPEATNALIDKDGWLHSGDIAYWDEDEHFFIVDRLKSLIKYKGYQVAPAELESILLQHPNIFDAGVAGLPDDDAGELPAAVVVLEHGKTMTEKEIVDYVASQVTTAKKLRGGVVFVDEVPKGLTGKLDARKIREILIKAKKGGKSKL
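Purified P. pyralis luciferase (10nM final) in 50mM Tris acetate pH 7.5, 10mM Mg acetate, 0.01% Tween-20, 0.05% BSA with 10uM D-luciferin and 10uM ATP. Compounds titrated qHTS. Luminescence imaged on CCD.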
HEK293 tox – Cytotoxic Profiling in HEK 293 Cell Line of Diverse Libraries Using Quantitative High-Throughput Screening | HEK 293 viability, ATP luminescence (CellTiter-Glo), 48-72 h | actives 6.6% (n = 94,000) | Potency, µM (top dose mostly 115 µM), for inactives: at the highest dose activity change, negative = cytotoxicity, usual class: inhibitors; further: nearly all actives have a fitted effect of over 60% in size
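Pintool-delivered compounds were incubated with HEK 293 cells (250 cells/well) at 37 degree Celsius for 48 or 72 hr. ATP-dependent luminescence (CellTiter-Glo) then reported remaining viable cells.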
An asterisk follows results filed as active; [ ] = dose if it differs, or a comment. Sampled rows, rich in hits. Any-hit rate of the full collection: about 11%. Unless noted, the call rests on the fitted dose curve; in most records, active means well fitted curve in the direction sought with a large enough effect; inconclusive means small, poorly fitted or top-dose-only effect, or another doubt; inactive means no such curve, though single readings can be large; an effect the other way counts as inactive or inconclusive. On the % scale 0 is the no-effect control and ±100 the full control effect; potency means the concentration at half of the fitted maximal effect.

`Cc1noc(C)c1S(=O)(=O)NC1CCN(C(=O)N2CC3CC(C2)[C@H]2CCCC(=O)N2C3)CC1` (stereo partly specified) gave NIH3T3 tox -11.7%, NPR1 antag 5.8%, Luciferase inh inactive and HEK293 tox 0.9%.
Screening O=C(NCCc1ccccc1)C1CCN(c2cc(C(F)(F)F)ncn2)CC1 returned NIH3T3 tox -14.7%, NPR1 antag -17.4%, Luciferase inh inactive and HEK293 tox -21.3%.
`COc1ccc(Nc2ccnc(N3CCC(C(=O)NCC4CC4)CC3)n2)cc1` gave NIH3T3 tox 39.8µM* and HEK293 tox inconclusive.
`Cn1c(C(=O)N2CCNc3cnc(Nc4cccc(C(F)(F)F)c4)nc3C2)cc2ccccc21` gave NIH3T3 tox 39.8µM*, NPR1 antag -30.0%, Luciferase inh inactive and HEK293 tox 39.8µM*.
For O=C(NCC1CC1)c1noc(-c2ccccc2F)n1 the results were NIH3T3 tox -6.9%, NPR1 antag -11.8%, Luciferase inh 39.8µM* and HEK293 tox -4.8%.
Fc1cccc(-n2cc(CN3CCCC4(CCOC4)C3)cn2)c1 (stereo unspecified) was read as NIH3T3 tox -28.0%, NPR1 antag 2.0%, Luciferase inh inactive and HEK293 tox -11.6%.
`CC1=C[C@@H](CN2CCN(c3ccccn3)CC2)[C@H](C(C)C)C[C@H]1Cc1nnc(-c2ccc(C)cc2)o1` gave NIH3T3 tox inconclusive, NPR1 antag -27.5%, Luciferase inh inactive and HEK293 tox inconclusive.
Screening CN(C)c1ccc(CN2CCC3(C2)C(=O)N(C)c2ccccc23)cc1 (stereo unspecified) returned NIH3T3 tox inconclusive, NPR1 antag -6.1%[70.6 µM], Luciferase inh inactive and HEK293 tox 79.4µM*.
O=C(NCc1ccccn1)c1cn2cc(-c3ccccc3)sc2n1 was read as NIH3T3 tox inconclusive and HEK293 tox 50.1µM*.
Screening COc1ccc(-c2cc(C(=O)NCC(C)C)c3c(C4CCCN4)nn(C)c3n2)cc1 (stereo unspecified) returned NIH3T3 tox 31.6µM* and HEK293 tox inconclusive.
`CN(Cc1ccccc1)Cc1nc2c(n1Cc1ccccc1)C(=O)N(Cc1ccccc1F)CCN2` gave NIH3T3 tox inconclusive, NPR1 antag -0.1%, Luciferase inh inactive and HEK293 tox 39.8µM*.
`Cc1nn(CCC#N)c(C)c1[C@@H]1C=C[C@@H](NC(=O)Nc2ccccc2)C1` gave NIH3T3 tox inconclusive, NPR1 antag 2.8%[70.6 µM], Luciferase inh inconclusive and HEK293 tox -3.4%[172 µM].
`COc1cccc(CN(Cc2ccccc2)[C@H]2C[C@H]3CCOC[C@@]3(c3ccccc3)C2)c1` gave NIH3T3 tox -21.5% and HEK293 tox inconclusive.
CCC(CC)NC(=O)CCC1CCN(C(=O)c2ccccc2)CC1 was read as NIH3T3 tox -7.1%, NPR1 antag 2.4%, Luciferase inh 25.1µM* and HEK293 tox -8.0%.
`O=C1COc2ccc(-c3cccc(O)c3)nc2CN1CCOc1ccccc1` gave NIH3T3 tox inconclusive, NPR1 antag inconclusive, Luciferase inh inactive and HEK293 tox 100µM*.
For CC(C)CCN(C)Cc1ccc(-c2ccccc2)cc1 the results were NIH3T3 tox inconclusive, NPR1 antag 0.0%[70.6 µM], Luciferase inh inactive and HEK293 tox -27.6%[172 µM].
For Cc1ccc(Cn2c(C3CCN(C(=O)c4cc(Cl)ccc4F)CC3)n[nH]c2=O)cc1 the results were NIH3T3 tox inconclusive, NPR1 antag -11.1%, Luciferase inh inactive and HEK293 tox inconclusive.
COc1ccc(F)cc1-c1ccc(CN2CCCCC2C(=O)N2CCN(c3ncccn3)CC2)cc1 (stereo unspecified) was read as NIH3T3 tox inconclusive and HEK293 tox 44.7µM*.
CCn1cc(S(=O)(=O)N2CCC(c3noc(-c4ccncc4)n3)C2)cn1 (stereo unspecified) was read as NIH3T3 tox -24.7%, NPR1 antag -7.5%, Luciferase inh inactive and HEK293 tox -10.2%.
For COC(=O)N1CCN(c2nccc(Nc3ccccc3F)n2)CC1 the results were NIH3T3 tox inconclusive and HEK293 tox 89.1µM*.
`Cc1ccccc1NC(=O)CN1C(=O)NC2(CCC(C(C)(C)C)CC2)C1=O` (stereo unspecified) gave NIH3T3 tox -11.9%, NPR1 antag -4.0%, Luciferase inh inactive and HEK293 tox -28.2%.
Screening COCCn1ccc2c(C3=CCOCC3)nc(-c3cccc4[nH]ncc34)cc21 returned NIH3T3 tox inconclusive, NPR1 antag -11.2%[70.6 µM], Luciferase inh inactive and HEK293 tox inconclusive.
For O=C(c1ccn(C(F)F)n1)N1CCCC(c2ccccc2)(c2ccccc2)C1 the results were NIH3T3 tox inconclusive, NPR1 antag -4.2%, Luciferase inh inactive and HEK293 tox inconclusive.
Screening O=C(NC1CCCC1)N1CCC(C(=O)N2CCCC2c2nc3ccncc3[nH]2)CC1 (stereo unspecified) returned NIH3T3 tox inactive and HEK293 tox inactive.
COc1ccc(C(=O)Nc2ccc([C@@H](O)[C@H]3COCC(=O)N3CC3CCCCC3)cc2)cc1 was read as NIH3T3 tox inconclusive, NPR1 antag -18.7%, Luciferase inh inactive and HEK293 tox 35.5µM*.
Screening c1cnc2cc(-c3nc(C4CCOC4)no3)ccc2n1 (stereo unspecified) returned NIH3T3 tox -22.5%, NPR1 antag 12.3%, Luciferase inh inconclusive and HEK293 tox -23.7%.
Screening CSc1ccc(-c2cccc(C(=O)NCCNC(=O)C3CCCC3)c2)cc1 returned NIH3T3 tox -22.7% and HEK293 tox -29.2%.
For COc1ccc(CN2CCN(c3nc(C)ccc3C#N)CC2CCO)cc1C (stereo unspecified) the results were NIH3T3 tox inconclusive, NPR1 antag -18.5%, Luciferase inh inactive and HEK293 tox 50.1µM*.
Screening CC1(C(=O)Nc2ccccc2)CN(Cc2ccccc2)Cc2ccc(N3CCOCC3)nc21 (stereo unspecified) returned NIH3T3 tox inconclusive, NPR1 antag -2.0%, Luciferase inh inactive and HEK293 tox inconclusive.
`CC(C)CCN1CCCC2(COc3ccccc3C(=O)N2)C1` (stereo unspecified) gave NIH3T3 tox inconclusive, NPR1 antag 4.1%[70.6 µM], Luciferase inh inactive and HEK293 tox inconclusive.
COc1ccc(-c2ccc3ncc(Nc4ccc5c(c4)OCCO5)n3n2)cc1OC was read as NIH3T3 tox inconclusive, NPR1 antag -16.6%[70.6 µM], Luciferase inh 20µM* and HEK293 tox 44.7µM*.
Screening O=c1n(-c2ccc(C(F)(F)F)cc2)nc2n1CCN(Cc1ccccn1)C2 returned NIH3T3 tox inconclusive, NPR1 antag 4.5%, Luciferase inh inconclusive and HEK293 tox inconclusive.
`Cc1cccc([C@H]2C[C@@H](O)[C@@H](O)[C@@H]2NCC(C)(C)O)c1` gave NIH3T3 tox -5.4%[230 µM], NPR1 antag 4.3%[70.6 µM], Luciferase inh inactive and HEK293 tox inconclusive.

High-throughput results: PubChem BioAssay, National Center for Advancing Translational Sciences (NCATS)
